Laboratory results taken from the supplement of paper PMC13380429.

Tested on: Vero E6 infected with SARS-CoV-2
Assay: inhibition of SARS-CoV-2 cytopathic effect; higher = more antiviral protection, active = above 15
Settings: 48 h

Measured: inhibition of SARS-CoV-2 cytopathic effect

COc1ccc(/C=C\c2cc(OC)c(OC)c(OC)c2)cc1O [combretastatin-A-4]
inactive: 1 nM 1.94% | 8.33 nM 1.57% | 100 nM -1.22% | 833.33 nM -2.08% | 10000 nM -0.45%

C[C@@H]1CN(Cc2ncccn2)C[C@H]1c1nc2c(cnn2C2CCOCC2)c(=O)[nH]1
inactive: 1 nM -1.78% | 8.33 nM 1.47% | 100 nM -0.33% | 833.33 nM 1.24% | 10000 nM -2.82%

O=S(=O)(c1ccccc1)c1cnc2c(N3CCNCC3)cccc2c1
inactive: 1 nM -2.8% | 8.33 nM -0.02% | 100 nM -3.01% | 833.33 nM 0.98% | 10000 nM 1.43%

CCCCCCNC(=O)Nc1ccc(S(=O)(=O)Nc2ccc(CCNC[C@H](O)COc3ccc(O)cc3)cc2)cc1
inactive: 1 nM 0.66% | 8.33 nM 0.75% | 100 nM 0.54% | 833.33 nM 2.18% | 10000 nM 1.5%

O=C1CCCCCCCCCCCCCCO1 [oxacyclohexadecan-2-one]
inactive: 1 nM -0.21% | 8.33 nM 0.27% | 100 nM 0.06% | 833.33 nM 1.81% | 10000 nM -1.21%

O=C(C=Cc1ccccc1)NC(NC(=S)Nc1ccc(Cl)cc1)C(Cl)(Cl)Cl (stereo not given)
inactive: 1 nM 0.51% | 8.33 nM 0.81% | 100 nM -4.17% | 833.33 nM -1.91% | 10000 nM -5.67%

CC[C@H]1OC(=O)[C@@](C)(F)C(=O)[C@H](C)[C@@H](O[C@@H]2O[C@H](C)C[C@H](N(C)C)[C@H]2O)[C@](C)(OC)C[C@@H](C)C(=O)[C@H](C)[C@H]2N(CCCCn3cc(-c4cccc(N)c4)nn3)C(=O)O[C@]12C [solithromycin]
inactive: 1 nM 0.98% | 8.33 nM 0.59% | 100 nM 0.05% | 833.33 nM -0.9% | 10000 nM -4.38%

C[C@H](N)[C@H](O)c1cccc(O)c1 [metaraminol]
inactive: 1 nM 5.57% | 8.33 nM 5.04% | 100 nM 2.34% | 833.33 nM 1.83% | 10000 nM 1.14%

COc1ccc2c(c1)c(CC(=O)O)c(C)n2C(=O)c1ccc(Cl)cc1 [indomethacin]
inactive: 1 nM -1.21% | 8.33 nM 0.75% | 100 nM -0.25% | 833.33 nM 0.83% | 10000 nM 0.17%

C/C=C/c1cc(OC)c(OC)cc1OC [alpha-asarone]
inactive: 1 nM 0.99% | 8.33 nM 0.62% | 100 nM -3.56% | 833.33 nM -3.9% | 10000 nM -0.33%

O=C(CCCl)NCCc1ccccc1 [fenaclon]
inactive: 1 nM 4.5% | 8.33 nM -2.28% | 100 nM 0.58% | 833.33 nM -1.53% | 10000 nM -1.25%

COc1cc2c(cc1O)CC[C@@H]1[C@@H]2CC[C@]2(C)[C@@H](O)CC[C@@H]12 [2-methoxyestradiol]
inactive: 1 nM -3.17% | 8.33 nM 0.66% | 100 nM -1.13% | 833.33 nM -1.83% | 10000 nM -4.59%

COc1ccc2[nH]c3c(-c4cccc5ccccc45)nccc3c2c1
inactive: 1 nM -2.63% | 8.33 nM 0.26% | 100 nM -0.2% | 833.33 nM -4.62% | 10000 nM -2.93%

NCc1ccccc1CC(=O)N[C@@H]1C(=O)N2C(C(=O)O)=C(CSc3nnnn3CC(=O)O)CS[C@H]12 [ceforanide]
inactive: 1 nM 0.96% | 8.33 nM 0.98% | 100 nM -0.17% | 833.33 nM 2.04% | 10000 nM 2.57%

C[C@H](N[C@@H](CCc1ccccc1)C(=O)O)C(=O)N1CCC[C@H]1C(=O)O [enalaprilat]
inactive: 1 nM -0.58% | 8.33 nM 1.11% | 100 nM -0.39% | 833.33 nM 1.61% | 10000 nM 2.39%

Cc1c(C)c(NCC(=O)N(C)C2CCN(Cc3ccc(C(N)=O)cc3)CC2)c(C)c(C)c1N
inactive: 1 nM -0.43% | 8.33 nM -0.21% | 100 nM 0.76% | 833.33 nM -0.15% | 10000 nM 2.16%

CC[C@]1(O)C[C@@H]2CN(CCc3c([nH]c4ccccc34)[C@@](C(=O)OC)(c3cc4c(cc3OC)N(C)[C@H]3[C@@](O)(C(=O)OC)[C@H](OC(C)=O)[C@]5(CC)C=CCN6CC[C@]43[C@@H]65)C2)C1 [Vinblastine (sulfate)]
inactive: 1 nM -0.48% | 8.33 nM 1.74% | 100 nM -0.03% | 833.33 nM 0.75% | 10000 nM -0.15%

CCCCCCCCOc1ccccc1C(=O)Nc1ccc(C(=O)OCC[N+](C)(CC)CC)cc1 [otilonium]
inactive: 1 nM 2.76% | 8.33 nM -0.22% | 100 nM 1.35% | 833.33 nM 1.63% | 10000 nM 0.68%

CN1C(C(=O)Nc2ccccn2)=C(O)c2sccc2S1(=O)=O [tenoxicam]
inactive: 1 nM -1.61% | 8.33 nM -5.04% | 100 nM -1.6% | 833.33 nM 0.7% | 10000 nM -2.71%

CCOC(=S)SSC(=S)OCC [dixanthogen]
inactive: 1 nM -1.96% | 8.33 nM -1.61% | 100 nM -1.47% | 833.33 nM -0.83% | 10000 nM 1.23%

CC(C)NCC(O)c1ccc([N+](=O)[O-])cc1 (stereo not given) [nifenalol]
inactive: 1 nM -3.06% | 8.33 nM 0.04% | 100 nM -1.08% | 833.33 nM 0.11% | 10000 nM -2.75%

CCCCCCCCCCCCC[N+](C)(C)Cc1ccccc1 [benzalkonium]
inactive: 1 nM -0.66% | 8.33 nM 0.17% | 100 nM -0.42% | 833.33 nM 1.78% | 10000 nM -8.08%

CCCC[C@H]1OC(=O)c2ccccc21 [butylphthalide]
inactive: 1 nM -2.11% | 8.33 nM -2.6% | 100 nM -0.12% | 833.33 nM 1.5% | 10000 nM 0.31%

COc1cccc(CCc2ccccc2OCC(CN(C)C)OC(=O)CCC(=O)O)c1 (stereo not given) [sarpogrelate]
inactive: 1 nM -0.45% | 8.33 nM -1.71% | 100 nM -2.81% | 833.33 nM -0.22% | 10000 nM -1.72%

NC[C@H]1O[C@H](O[C@H]2[C@H](O)[C@@H](O[C@H]3O[C@H](CO)[C@@H](O)[C@H](N)[C@H]3O)[C@H](N)C[C@@H]2N)[C@H](N)C[C@@H]1O [tobramycin]
inactive: 1 nM -1.08% | 8.33 nM 1.78% | 100 nM -0.88% | 833.33 nM 0.11% | 10000 nM 0.19%

CN1C(=O)C[C@@H](C(=O)N[C@@H](Cc2c[nH]cn2)C(=O)N2CCC[C@H]2C(N)=O)NC1=O [taltirelin]
inactive: 1 nM 1.73% | 8.33 nM 3.69% | 100 nM 3% | 833.33 nM 3.21% | 10000 nM 4.65%

CC(C)N(CCCNC(=O)Nc1ccc(C(C)(C)C)cc1)C[C@H]1O[C@@H](n2ccc3c(N)ncnc32)[C@H](O)[C@@H]1O
inactive: 1 nM 4.48% | 8.33 nM 2.04% | 100 nM 4.36% | 833.33 nM -0.49% | 10000 nM 0.43%

c1ccc2c(CCNc3ccc(Nc4ccncc4)cc3)c[nH]c2c1 [serdemetan]
active: 10000 nM 22.1%
inactive: 1 nM -2.3% | 8.33 nM -1.01% | 100 nM -2.55% | 833.33 nM -0.64%

CCc1nc2ccc(Cl)cn2c1C(=O)NCc1ccc(N2CCC(c3ccc(OC(F)(F)F)cc3)CC2)cc1
inactive: 1 nM 0.5% | 8.33 nM 1.98% | 100 nM -0.55% | 833.33 nM 0.62% | 10000 nM -1.65%

O=C(Nc1cc(Oc2cc(F)c(NC(=O)C3(C(=O)Nc4ccc(F)cc4)CC3)cc2F)ccn1)C1CC1 [altiratinib]
inactive: 1 nM -1% | 8.33 nM 2.23% | 100 nM 3.44% | 833.33 nM -1.62% | 10000 nM 1.09%

O=C1NC(O)CCN1[C@@H]1O[C@H](CO)[C@@H](O)[C@H]1O (stereo not given in full) [tetrahydrouridine]
inactive: 1 nM 2.54% | 8.33 nM 1.19% | 100 nM 0.47% | 833.33 nM -0.67% | 10000 nM -0.83%

O=c1n(CCCN2CCN(c3cccc(Cl)c3)CC2)nc2ccccn12 [trazodone]
inactive: 1 nM 0.53% | 8.33 nM 4.07% | 100 nM 0.98% | 833.33 nM -1.12% | 10000 nM -0.82%

CNC(=O)c1cc(Oc2ccc(NC(=O)Nc3ccc(Cl)c(C(F)(F)F)c3)c(F)c2)ccn1 [regorafenib]
inactive: 1 nM 2.3% | 8.33 nM 3.25% | 100 nM 1.21% | 833.33 nM -1.69% | 10000 nM 2.67%

FC(F)(F)c1ccc(N2CCNCC2)nc1Cl
inactive: 1 nM 1.34% | 8.33 nM -0.28% | 100 nM 0.72% | 833.33 nM 1.94% | 10000 nM -3.98%

C[C@H]1[C@H](NC(=O)/C(=N\OC(C)(C)C(=O)O)c2csc(N)n2)C(=O)N1S(=O)(=O)O [aztreonam]
active: 8.33 nM 20%
inactive: 1 nM 3.78% | 100 nM 1.14% | 833.33 nM -1.55% | 10000 nM 0.92%

CC(C)C[C@H](NC(=O)[C@@H](Cc1c[nH]c2ccccc12)NC(=O)[C@H](Cc1ccc(O)cc1)NC(=O)[C@H](CO)NC(=O)[C@H](Cc1c[nH]c2ccccc12)NC(=O)[C@H](Cc1c[nH]cn1)NC(=O)[C@@H]1CCC(=O)N1)C(=O)N[C@@H](CCCNC(=N)N)C(=O)N1CCC[C@H]1C(=O)NCC(N)=O [triptorelin]
inactive: 1 nM -0.4% | 8.33 nM 2.79% | 100 nM 1.66% | 833.33 nM 2.17% | 10000 nM 0.84%

COCCOC(=O)C1=C(C)NC(C)=C(C(=O)OC(C)C)C1c1cccc([N+](=O)[O-])c1 (stereo not given) [nimodipine]
inactive: 1 nM -2.49% | 8.33 nM -0.07% | 100 nM -1% | 833.33 nM 1.52% | 10000 nM 1.16%
